Reference: PubChem BioAssay (EPA / NIEHS)
“And” between values parts separate entries of the source, which are not always exact repeats. Equal entries are not always repeated. Records with an inconclusive call do not appear. The source made the active and inactive calls. Rule for the calls, unless noted: active = hit-call score of the fitted dose curve at least 0.9, where 1 is the maximum; inconclusive = response in the unintended direction; inactive = score below 0.9.

Tests used:
[1] = molecular target: Bile acid receptor (Homo sapiens) (UniProt Q96RI1); assay: OT_FXR_FXRSRC1_0480: Odyssey Thera (OT) 8-hour HEK293T Protein-Complementation Assay for Farnesoid X receptor/SRC-1 Co-activator (AID 2283383)
In short: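 PCA, HEK293T, 8 h compound exposure; FXR–SRC-1 binding reconstitutes split reporter; fluorescence intensity; positive-direction fit vs DMSO.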

[2] = molecular target: Peroxisome proliferator-activated receptor gamma (Homo sapiens) (UniProt P37231); assay: OT_PPARg_PPARgSRC1_0480: Odyssey Thera (OT) 8-hour Protein-Complementation Assay for Peroxisome Proliferator-activated Receptor Gamma / SRC-1 Co-activator (AID 2283387);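 note: nuclear to cytoplasmic split Venus YFP fluorescence ratio reporting PPARg SRC-1 interaction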
In short: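 Protein-fragment complementation of split Venus YFP reports PPARg/SRC-1 interaction in HEK293T (transfected 48 h before treatment), exposed 8 h. Readout: N/C fluorescence ratio at 488 nm from imaging, Draq5 for segmentation, positive fit relative to DMSO.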

[3] = molecular target: Peroxisome proliferator-activated receptor gamma (Homo sapiens) (UniProt P37231); assay: OT_PPARg_PPARgSRC1_1440: Odyssey Thera (OT) 24-hour Protein-Complementation Assay for Peroxisome Proliferator-activated Receptor Gamma/ SRC-1 Co-activator (AID 2283388);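 note: nuclear to cytoplasmic ratio of reconstituted Venus YFP fluorescence in fixed imaged cells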
In short: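 Readout is the 488 nm N/C fluorescence ratio from fixed, Draq5-stained HEK293T cells after 24 h compound exposure. Cells carried transiently transfected PPARg and SRC-1 fused to Venus fragments, transfected 48 h before treatment.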

[4] = molecular target: Bile acid receptor (Homo sapiens) (UniProt Q96RI1); assay: OT_FXR_FXRSRC1_1440: Odyssey Thera (OT) 24-hour HEK293T Protein-Complementation Assay for Farnesoid X receptor/SRC-1 Co-activator (AID 2283384)
In short: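 Measures ligand-driven FXR–SRC-1 co-activator recruitment in HEK293T via fragment complementation, fluorescence intensity at 24 h. DMSO served as negative control and baseline for gain-of-signal fitting.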

[5] = molecular target: Retinoic acid receptor RXR-alpha (Homo sapiens) (UniProt P19793); assay: OT_NURR1_NURR1RXRa_1440: Odyssey Thera (OT) 24-hour HEK293T Protein Complementation Assay for Nurr1/retinoid X receptor (RXR) (AID 2283386)
In short: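 Steps: fragment-tagged Nurr1 and RXRα expressed in HEK293T; compounds added; after 24 h, complemented reporter quantified by fluorescence intensity; signal increase over DMSO fitted as the single endpoint.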

[6] = molecular target: Retinoic acid receptor RXR-alpha (Homo sapiens) (UniProt P19793); assay: OT_NURR1_NURR1RXRa_0480: Odyssey Thera (OT) 8-hour HEK293T Protein Complementation Assay for Nurr1/retinoid X receptor (RXR) (AID 2283385)
In short: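 Interaction of bait and prey reconstitutes a functional reporter, whose fluorescence was measured in HEK293T cells dosed with compound for 8 hours. Signal gain relative to DMSO defined the single endpoint.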

[7] = CEETOX_H295R_OHPROG: CeeTox H295R High-throughput Steroidogenesis Assay for OH-Progesterone (OHPROG) (AID 2283435; active = hit-call score of the fitted dose curve at least 0.9, where 1 is the maximum; inactive = score below 0.9;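 for AC50: 17alpha-hydroxyprogesterone secreted into medium measured by HPLC-MS/MS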); details: actives raise or lower the signal
In short: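 Steps: seed H295R cells and adhere overnight; stimulate with 10 uM forskolin for 48 h; replace with chemical-containing medium (0.1% DMSO) for 48 h; extract medium with MTBE; quantify 17alpha-hydroxyprogesterone by reverse-phase C18 HPLC-MS/MS against a 7-point curve.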

[8] = CEETOX_H295R_11DCORT: CeeTox H295R High-throughput Steroidogenesis Assay for 11-Deoxycortisol (11DCORT) (AID 2283432; active = hit-call score of the fitted dose curve at least 0.9, where 1 is the maximum; inactive = score below 0.9;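 for AC50: 11-deoxycortisol secreted into the medium measured by LC-MS/MS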); details: actives raise or lower the signal
In short: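 Human adrenal H295R cells were prestimulated with 10 uM forskolin for 48 h, then exposed to test chemical (0.1% DMSO final) for 48 h. Medium 11-deoxycortisol was quantified by MTBE extraction and HPLC-MS/MS; bidirectional fitting relative to DMSO.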

[9] = CEETOX_H295R_CORTIC: CeeTox H295R High-throughput Steroidogenesis Assay for Corticosterone (CORTIC) (AID 2283437; active = hit-call score of the fitted dose curve at least 0.9, where 1 is the maximum; inactive = score below 0.9;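 note: corticosterone secreted into medium quantified by mass spectrometry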); details: actives raise or lower the signal
In short: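 48 h forskolin (10 uM) prestim, then 48 h chemical exposure, final DMSO 0.1%. Readout: corticosterone in medium by LC-MS/MS after MTBE extraction. Gain/loss fit vs DMSO; MTT viability in same wells.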

[10] = CEETOX_H295R_ANDR: CeeTox H295R High-throughput Steroidogenesis Assay for Androstenedione (ANDR) (AID 2283436; active = hit-call score of the fitted dose curve at least 0.9, where 1 is the maximum; inactive = score below 0.9); details: actives raise or lower the signal
In short: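 48 h chemical exposure, H295R cells, DMEM/F12 + ITS+ and Nu-Serum. Medium androstenedione: MTBE extraction, C18 reverse-phase HPLC, ESI+ MS/MS. Fit bidirectional vs DMSO; MTT viability in same wells.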

Measured: AC50

Peroxisome proliferator-activated receptor gamma (Homo sapiens), sequence (P37231 whole entry, looked up, the tested form may be a part): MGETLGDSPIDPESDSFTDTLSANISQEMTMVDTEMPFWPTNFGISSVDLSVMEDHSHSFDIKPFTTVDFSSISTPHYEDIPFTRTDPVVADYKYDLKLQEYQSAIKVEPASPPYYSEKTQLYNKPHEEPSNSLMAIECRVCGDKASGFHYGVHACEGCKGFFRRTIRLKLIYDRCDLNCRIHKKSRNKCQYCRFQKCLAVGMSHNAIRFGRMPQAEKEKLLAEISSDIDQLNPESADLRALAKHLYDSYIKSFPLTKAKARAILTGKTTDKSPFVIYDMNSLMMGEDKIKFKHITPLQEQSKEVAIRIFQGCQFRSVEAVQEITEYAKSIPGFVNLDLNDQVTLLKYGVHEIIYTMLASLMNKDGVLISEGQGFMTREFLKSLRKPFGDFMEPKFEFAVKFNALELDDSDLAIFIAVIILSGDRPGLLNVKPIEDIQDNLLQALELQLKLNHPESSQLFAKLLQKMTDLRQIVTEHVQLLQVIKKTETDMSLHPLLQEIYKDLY
Retinoic acid receptor RXR-alpha (Homo sapiens), sequence (P19793 whole entry, looked up, the tested form may be a part): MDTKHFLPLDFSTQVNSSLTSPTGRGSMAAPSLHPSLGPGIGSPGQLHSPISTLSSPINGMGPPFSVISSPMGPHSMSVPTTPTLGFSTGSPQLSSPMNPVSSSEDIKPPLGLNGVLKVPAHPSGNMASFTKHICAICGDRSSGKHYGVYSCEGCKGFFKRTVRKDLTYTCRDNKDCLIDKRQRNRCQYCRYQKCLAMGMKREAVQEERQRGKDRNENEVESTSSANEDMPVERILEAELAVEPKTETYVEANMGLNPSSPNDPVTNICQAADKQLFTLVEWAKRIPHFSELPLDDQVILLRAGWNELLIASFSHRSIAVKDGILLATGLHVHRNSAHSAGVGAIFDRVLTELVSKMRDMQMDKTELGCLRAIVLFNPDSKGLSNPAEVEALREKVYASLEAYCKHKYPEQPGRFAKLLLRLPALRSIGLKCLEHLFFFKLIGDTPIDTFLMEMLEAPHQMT
Bile acid receptor (Homo sapiens), sequence (Q96RI1 whole entry, looked up, the tested form may be a part): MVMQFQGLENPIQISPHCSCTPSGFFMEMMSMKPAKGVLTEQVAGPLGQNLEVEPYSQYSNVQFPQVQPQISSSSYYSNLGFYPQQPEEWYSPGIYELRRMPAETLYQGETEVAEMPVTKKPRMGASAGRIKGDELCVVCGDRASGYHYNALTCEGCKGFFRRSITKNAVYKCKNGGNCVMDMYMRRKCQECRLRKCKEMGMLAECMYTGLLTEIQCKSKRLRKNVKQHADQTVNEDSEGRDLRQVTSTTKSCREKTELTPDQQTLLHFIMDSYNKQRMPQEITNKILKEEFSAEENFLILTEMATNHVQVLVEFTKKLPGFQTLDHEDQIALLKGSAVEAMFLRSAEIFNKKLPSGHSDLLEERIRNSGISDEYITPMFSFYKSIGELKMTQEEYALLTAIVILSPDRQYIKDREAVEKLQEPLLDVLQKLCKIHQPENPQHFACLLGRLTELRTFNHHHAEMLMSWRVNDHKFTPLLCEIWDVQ

OB(O)O
inactive: [1] | [2] | [3]

Cc1nn(C)c(Oc2ccccc2)c1C=NOCc1ccc(C(=O)OC(C)(C)C)cc1
active: [1] 7.14 µM | [4] 9.92 µM
inactive: [2] | [3]

CCCOC(=O)c1ccc(C(=O)OCCC)nc1
active: [4] 13.2 µM
inactive: [1] | [5] | [2] | [3]

CCN(Cc1c(F)cccc1Cl)c1c([N+](=O)[O-])cc(C(F)(F)F)cc1[N+](=O)[O-]
inactive: [1] | [6] | [2] | [3]
active: [7] 15.3 µM

O=C(Nc1ccc([N+](=O)[O-])cc1Cl)c1cc(Cl)ccc1O
active: [1] 5.91 µM | [4] 1.21 µM
inactive: [2] | [3] | [8] | [7] | [9]

CC(C)CCCCCCc1ccc(O)cc1
active: [1] 11.5 µM and 11.3 µM
inactive: [2] | [3]

O=C(c1ccc(O)cc1O)c1ccc(O)cc1O
active: [4] 50 µM and 28 µM
inactive: [1] | [6] | [5] | [2] | [3]

CC(C)(C)[C@@H](O)[C@@H](Cc1ccc(Cl)cc1)n1cncn1
not listed: [5] | [6] | [10]
inactive: all other assays above

CCCCOC(=O)[C@@H](C)Oc1ccc(Oc2ccc(C(F)(F)F)cn2)cc1
active: [1] 58.9 µM
not listed: [6] | [10]
inactive: all other assays above

CCOC(=O)C(C)Oc1ccc(Oc2nc3ccc(Cl)cc3o2)cc1 (configuration not stated)
inactive: [4] | [5] | [2] | [3]
active: [1] 35.9 µM

C[C@]12CC[C@@H]3c4ccc(O)cc4C[C@@H](CCCCCCCCCS(=O)CCCC(F)(F)C(F)(F)F)[C@H]3[C@@H]1CC[C@@H]2O (some centres not stated)
inactive: [1] | [4] | [6] | [2] | [3]

CCOC(=O)c1ccc(O)cc1
active: [8] 85.1 µM | [7] 31 µM
inactive: [1] | [4] | [9]

CCCN(CCC)c1c([N+](=O)[O-])cc(C(F)(F)F)c(N)c1[N+](=O)[O-]
active: [1] 56.9 µM | [4] 50 µM
inactive: [2] | [3]

CCOC(=O)C(C)Oc1ccc(Oc2cnc3cc(Cl)ccc3n2)cc1 (configuration not stated)
active: [1] 43 µM
not listed: [5] | [10]
inactive: all other assays above

COC(=O)c1ccc(I)cc1S(=O)(=O)NC(=O)Nc1nc(C)nc(OC)n1
inactive: [2] | [3]

CCCN(CCC)C(=O)SCC
inactive: [2] | [3] | [8] | [7] | [10] | [9]

S=C(S)NCCNC(=S)S.[Mn+2].[S-]C([S-])=NCCN=C([S-])[S-].[Zn+2]
inactive: [2] | [3] | [8] | [7] | [9]

CCSC(=O)N(CC(C)C)CC(C)C
inactive: [2] | [3]

Oc1ccc(C(c2ccc(O)cc2)C(Cl)(Cl)Cl)cc1
inactive: [2] | [3] | [9]
active: [8] 2.85 µM | [7] 10 µM

CC(=O)S[C@@H]1CC2=CC(=O)CC[C@]2(C)[C@H]2CC[C@@]3(C)[C@@H](CC[C@@]34CCC(=O)O4)[C@H]12
inactive: [2] | [3] | [7] | [9]
active: [8] 1.76 µM | [10] 1.63 µM

N[C@@H](Cc1cc(I)c(Oc2ccc(O)c(I)c2)c(I)c1)C(=O)O
inactive: [2] | [3]

CCCCCOC(=O)COc1cc(N2C(=O)C3=C(CCCC3)C2=O)c(F)cc1Cl
inactive: [2] | [3] | [8] | [7] | [9]

CCCCCCC(C)OC(=O)COc1nc(F)c(Cl)c(N)c1Cl (configuration not stated)
inactive: [5]

COCCO
inactive: [2] | [3]

CCOC(=O)COc1cc(-n2ncc(C(F)(F)F)c(C)c2=O)c(F)cc1Cl
inactive: [5] | [2] | [3]

CN(C)C(=O)Nc1ccc(Cl)c(Cl)c1
inactive: [5] | [2] | [3] | [8] | [9]
active: [7] 42.6 µM | [10] 30.8 µM

C#C[C@]1(O)CC[C@H]2[C@@H]3CCC4=CC(=O)CC[C@@H]4[C@H]3CC[C@@]21CC
inactive: [5] | [2] | [3] | [8] | [7] | [9]

CSC(=O)c1cccc2nnsc12
inactive: [2] | [3] | [8] | [10]
active: [7] 50 µM | [9] 23 µM

CCCOC(=O)NCCCN(C)C
inactive: [5] | [2] | [3]

CC1(C)C(C=C(Cl)Cl)C1C(=O)OCc1cccc(Oc2ccccc2)c1 (configuration not stated)
active: [8] 11.3 µM | [7] 11.1 µM
inactive: [10] | [9]

c1ccc(Nc2ccccc2)cc1
inactive: [2] | [3] | [7]
active: [6] 50 µM

CCCCC(CC)CN1C(=O)C2C3C=CC(C3)C2C1=O (configuration not stated)
inactive: [5] | [2] | [3] | [8] | [7] | [9]

COc1c(Cl)ccc(Cl)c1C(=O)O
inactive: [2] | [3]

C=CCOC(Cn1ccnc1)c1ccc(Cl)cc1Cl (configuration not stated)
inactive: [2] | [3] | [9]
active: [8] 0.775 µM | [7] 0.142 µM

COC(=O)c1ccccc1C(=O)O
inactive: [2] | [3]

CC(=O)[C@H]1CC[C@H]2[C@@H]3CCC4=CC(=O)CC[C@]4(C)[C@H]3CC[C@]12C
inactive: [5] | [2] | [3] | [7]

O=C(O)c1ccccc1
inactive: [2] | [3]

S=C([S-])NCCNC(=S)[S-].[Mn+2]
inactive: [2] | [3] | [8] | [7] | [9]

N#CSCSc1nc2ccccc2s1
inactive: [2] | [3]

CC(C)(c1ccc(O)cc1)c1ccc(O)cc1
active: [10] 3.26 µM [middle of 4 runs]
inactive: [5] | [2] | [3] | [7]
